Records with an inconclusive call do not appear. Entries that show only a call come without a potency. Calls of active or inactive are those of the source. Unless noted, calls come from the whole dose curve; as a rule, active = well fitted curve in either direction with a large enough effect (not every such curve was filed as active); inconclusive = small, poorly fitted or top-dose-only effect, or another doubt; inactive = flat fitted curve, though single readings scatter.
Columns and labels:
[1] = biological target: Mitogen-activated protein kinase 10 (Mus musculus) (UniProt Q61831); test: JNK3 AlphaScreen Assay (AID 530); details: JNK3 lysate, c-Jun phosphorylation; series mostly up to 57.1 µM;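 note: kinase came from lysate of stimulated human HepG2 cells; signal reports phosphorylation of biotinylated GST-cJun 1-79 at Ser73 with 10 µM ATP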
Summary of the method: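 JNK3 came from HepG2 lysates pre-activated with IL-1beta and TNF-alpha and phosphorylated biotinylated GST-cJun (1-79) at 10 uM ATP, pH 7.6, room temperature. Compounds were titrated. AlphaScreen signal used anti-phospho-cJun (Ser73) antibody.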

[2] = Confirmation and Secondary Assay for Modulators of Hemoglobin Beta Chain Splicing at IVS2 654 locus (AID 910; active = well fitted curve in the direction sought with a large enough effect; an effect the other way counts as inactive or inconclusive;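 note: per-well total GFP intensity by laser scanning cytometry after 2-day treatment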); details: HeLa EGFP-654 splicing reporter, GFP fluorescence, 48 h; series mostly up to 46.1 µM
Summary of the method: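 HeLa cells stably carrying EGFP interrupted by mutant beta-globin IVS2-654 intron (CMV-driven) were treated with compound for 2 days at 37C; corrected splicing was scored as total peak GFP intensity per well (488 nm excitation, 500-520 nm emission).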

[3] = Confirmation and Secondary Assay for Modulators of Hemoglobin Beta Chain Splicing at IVS2 705 locus (AID 930; active = well fitted curve in the direction sought with a large enough effect; an effect the other way counts as inactive or inconclusive;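 note: HeLa cells stably expressing the EGFP-705 splicing reporter; GFP fluorescence per well restored by corrected splicing of the IVS2-705 intron in EGFP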); details: HeLa EGFP-705 splicing reporter, GFP fluorescence, 48 h; series mostly up to 46.1 µM
Summary of the method: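 HeLa EGFP-705 reporter; 500 cells/well, o/n 37C 5% CO2; cpd 2 d; 488 ex/500-520 em laser scan; total peak GFP intensity/well. Ref: 500 nM […] antisense PNA.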

[4] = biological target: Ubiquitin carboxyl-terminal hydrolase 1 (Homo sapiens) (UniProt O94782); test: Inhibitors of USP1/UAF1: Pilot qHTS (AID 504865; active = well fitted curve in the direction sought with a large enough effect; an effect the other way counts as inactive or inconclusive;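 note: rhodamine fluorescence freed from ubiquitin-rhodamine substrate followed over time; top concentration of the series differs between compounds; nearly all actives have a fitted effect of over 35% in size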); details: purified USP1/UAF1, Ub-rhodamine cleavage fluorescence; series mostly up to 114 µM
Chain of Ubiquitin carboxyl-terminal hydrolase 1 (Homo sapiens) (O94782 whole entry, looked up): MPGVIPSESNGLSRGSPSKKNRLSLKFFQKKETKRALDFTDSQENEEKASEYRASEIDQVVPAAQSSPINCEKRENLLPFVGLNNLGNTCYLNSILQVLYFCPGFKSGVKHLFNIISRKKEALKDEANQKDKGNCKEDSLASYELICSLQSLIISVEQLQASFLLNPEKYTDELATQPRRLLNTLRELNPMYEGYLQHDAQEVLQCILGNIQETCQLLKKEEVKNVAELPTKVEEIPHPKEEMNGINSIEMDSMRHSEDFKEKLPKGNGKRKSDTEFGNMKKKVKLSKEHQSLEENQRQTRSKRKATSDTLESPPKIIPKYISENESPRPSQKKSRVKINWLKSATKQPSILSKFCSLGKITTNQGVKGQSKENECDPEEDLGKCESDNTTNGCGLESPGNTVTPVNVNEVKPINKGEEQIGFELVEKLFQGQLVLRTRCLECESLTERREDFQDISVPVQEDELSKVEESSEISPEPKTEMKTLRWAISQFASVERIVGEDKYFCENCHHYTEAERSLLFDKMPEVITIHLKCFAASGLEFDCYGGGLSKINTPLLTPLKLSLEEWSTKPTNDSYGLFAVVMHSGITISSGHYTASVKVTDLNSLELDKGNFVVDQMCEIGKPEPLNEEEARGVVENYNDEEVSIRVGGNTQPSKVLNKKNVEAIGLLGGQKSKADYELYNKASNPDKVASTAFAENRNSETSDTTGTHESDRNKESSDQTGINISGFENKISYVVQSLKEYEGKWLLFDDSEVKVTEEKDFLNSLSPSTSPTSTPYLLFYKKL
Summary of the method: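 Enzyme-free wells gave the negative control, while test wells held 1nM USP1/UAF1 preincubated with compound for 15 min at room temperature. Ub-Rho at 150nM final started the reaction, and fluorescence at 480/540 nm was recorded kinetically.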

[5] = biological target: Cytochrome P450 3A4 (Homo sapiens) (UniProt P08684); test: qHTS Assay for Activators of Cytochrome P450 3A4 (AID 885; active = well fitted curve in the direction sought with a large enough effect; an effect the other way counts as inactive or inconclusive; note: nearly all actives have a fitted effect of over 65% in size); details: recombinant CYP3A4, Luciferin-PPXE luminescence, 60 min; series mostly up to 57.1 µM
Chain of Cytochrome P450 3A4 (Homo sapiens) (P08684 whole entry, looked up): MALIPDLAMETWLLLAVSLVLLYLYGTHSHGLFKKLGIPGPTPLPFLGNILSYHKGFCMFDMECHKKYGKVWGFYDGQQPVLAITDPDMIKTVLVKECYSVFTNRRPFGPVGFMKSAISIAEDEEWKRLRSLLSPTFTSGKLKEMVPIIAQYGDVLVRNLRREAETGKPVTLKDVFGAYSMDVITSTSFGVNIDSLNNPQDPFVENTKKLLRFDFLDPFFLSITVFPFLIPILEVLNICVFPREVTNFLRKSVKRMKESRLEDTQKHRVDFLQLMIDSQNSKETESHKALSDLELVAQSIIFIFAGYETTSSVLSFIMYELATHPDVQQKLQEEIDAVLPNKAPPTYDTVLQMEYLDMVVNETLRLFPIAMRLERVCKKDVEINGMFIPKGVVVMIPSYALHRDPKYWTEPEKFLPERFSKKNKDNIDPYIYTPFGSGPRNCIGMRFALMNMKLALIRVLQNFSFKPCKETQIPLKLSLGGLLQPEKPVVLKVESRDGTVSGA
Summary of the method: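 Quantitative HTS format: compounds preincubated with 20nM human CYP3A4 and Luciferin-PPXE substrate at KM, reaction started by NADPH regeneration, stopped after 60 min, luciferase luminescence read 20 min later.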

[6] = biological target: 3',5'-cyclic-AMP phosphodiesterase 4B (Homo sapiens) (UniProt Q07343); test: qHTS Assay for Inhibitors of PDE-IV (AID 607; active = well fitted activation curve with a large enough effect in the main read-out, with a control signal flat, not every such curve was filed as active); details: HEK293 ACTOne CNG channel cells, membrane potential fluorescence; series mostly up to 22.9 µM
Chain of 3',5'-cyclic-AMP phosphodiesterase 4B (Homo sapiens) (Q07343 whole entry, looked up): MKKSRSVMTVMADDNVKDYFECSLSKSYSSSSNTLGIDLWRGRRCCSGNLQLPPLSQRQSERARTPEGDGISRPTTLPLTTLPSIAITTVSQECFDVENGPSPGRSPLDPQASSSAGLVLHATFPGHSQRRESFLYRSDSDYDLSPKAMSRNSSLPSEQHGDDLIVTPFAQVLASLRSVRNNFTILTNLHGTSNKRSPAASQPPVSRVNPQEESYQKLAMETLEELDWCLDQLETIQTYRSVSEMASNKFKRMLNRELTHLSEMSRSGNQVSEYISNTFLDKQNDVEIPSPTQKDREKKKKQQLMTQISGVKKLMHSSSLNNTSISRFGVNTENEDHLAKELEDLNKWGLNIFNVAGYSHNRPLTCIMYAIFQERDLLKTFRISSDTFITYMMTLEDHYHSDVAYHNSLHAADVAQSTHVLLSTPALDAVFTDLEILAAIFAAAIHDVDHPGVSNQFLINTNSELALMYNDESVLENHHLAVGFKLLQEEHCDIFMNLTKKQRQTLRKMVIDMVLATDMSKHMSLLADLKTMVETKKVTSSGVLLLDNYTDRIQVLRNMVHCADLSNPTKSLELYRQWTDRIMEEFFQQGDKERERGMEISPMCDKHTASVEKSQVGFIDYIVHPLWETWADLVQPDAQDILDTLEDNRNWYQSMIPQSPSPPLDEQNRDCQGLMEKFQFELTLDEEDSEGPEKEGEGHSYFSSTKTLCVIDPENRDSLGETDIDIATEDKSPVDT
Summary of the method: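 Live HEK293 cells with a modified cyclic nucleotide-gated (CNG) channel report intracellular cAMP via membrane-potential dye fluorescence (ex 535/em 590 nm). Endogenous PDE-IV was targeted. Compounds were tested at up to 22.9 uM final; RO 20-1724 100 uM served as control.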

[7] = biological target: Cytochrome P450 3A4 (Homo sapiens) (UniProt P08684); test: qHTS Assay for Inhibitors and Substrates of Cytochrome P450 3A4 (AID 884; active = well fitted curve in the direction sought with a large enough effect; an effect the other way counts as inactive or inconclusive; note: nearly all actives have a fitted effect of over 50% in size; note: potency is the fitted concentration of half-maximal effect); details: recombinant CYP3A4, Luciferin-PPXE luminescence; series mostly up to 57.1 µM
Summary of the method: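 20 nM human CYP3A4 with 25 uM Luciferin-PPXE (at KM) in 200 mM KPO4, preincubated 10 min with compound; NADPH regeneration started a 60 min RT reaction. Luciferin detected by luminescence, normalized to 57 uM ketoconazole as full inhibition.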

With `COC(=O)[C@@H]1C[C@H]1[C@@H](NS(=O)(=O)c1ccc2ccccc2c1)c1ccccc1` the outcome [1] was “inactive”.
For `COC(=O)Cn1c(C(=O)N2CCCC2)cc2c1C[C@H]1CN(C(=O)c3ccccc3)[C@@](Cc3ccccc3)(C(=O)OC)[C@@H]21`, the outcome [1] was “inactive”.
In the case of `CCCC[C@@H]1C[C@H]1C(NC(=O)c1ccco1)c1ccccc1C(F)(F)F` (stereo not given in full), the outcome [1] is reported as “inactive”.
For `C[N+]1(C)C2CC(OC(=O)C(CO)c3ccccc3)CC1C1OC12` (stereo not given), the outcome [2] was “inactive”, the outcome [3] was “inactive” and the Potency [4] was “inactive”.
With `C[Si](C)(C)C#Cc1ccccc1NC(=S)Nc1ccccc1` the outcome [1] was “inactive”.
For `COc1cc2c(cc1OC)C(=O)OC2`, the Potency [5] was “inactive”, the outcome [2] was “inactive” and the outcome [3] was “inactive”. For the same compound, the Potency [4] was “inactive”.
In the case of `COc1cc(OC)c2c(=O)c(-c3ccccc3)c(C)oc2c1OC`, the Potency [5] is reported as “inactive”, the outcome [2] is reported as “inactive” and the outcome [3] is reported as “inactive”. The Potency [4] was “inactive”.
For `COC(=O)[C@@]1(Cc2ccc(F)cc2)[C@H]2c3cc(C(=O)N(C)C)n(CCF)c3C[C@H]2CN1C(=O)c1ccccc1`, the outcome [1] was “inactive” and the outcome [6] was “inactive”.
For `COC(=O)[C@@]1(Cc2ccc(F)cc2)[C@H]2c3cc(C(=O)N4CCCC4)n(CCSCCO)c3C[C@H]2CN1C(=O)c1ccccc1`, the outcome [1] was “inactive” and the outcome [6] was “inactive”.
With `C[C@@H](C(=O)N[C@@H](CO)Cc1ccccc1)[C@@H]1C[C@@]1(C)[C@@H](NC(=O)OCc1ccccc1)c1ccccc1` the outcome [1] was “inactive” and the outcome [6] was “inactive”.
For `COC(=O)[C@@]1(Cc2ccc(OC)cc2)[C@H]2c3cc(C(=O)N4CCCC4)n(Cc4ccc(OC(F)(F)F)cc4)c3C[C@H]2CN1C(=O)c1ccccc1`, the outcome [1] was “inactive” and the outcome [6] was “inactive”.
In the case of `COC(=O)Cn1c(C(=O)N(C)C)cc2c1C[C@H]1CN(C(=O)c3ccccc3)[C@@](Cc3ccc(OC)cc3)(C(=O)OC)[C@@H]21`, the outcome [1] is reported as “inactive” and the outcome [6] is reported as “inactive”.
In the case of `CCc1c2c(nc3ccc(OC)cc13)OC(CC)C2` (stereo not given), the outcome [1] is reported as “inactive”.
In the case of `COC(=O)[C@@]1(Cc2ccc(F)cc2)[C@H]2c3cc(C(=O)N4CCCC4)n(Cc4cc(F)cc5c4OCOC5)c3C[C@H]2CN1C(=O)c1ccccc1`, the outcome [1] is reported as “inactive” and the outcome [6] is reported as “inactive”.
For `CC(C)c1ccc2c([Si](C)(C)C)c3c(nc2c1)-c1cccc(=O)n1C3`, the outcome [1] was “inactive” and the outcome [6] was “inactive”.
For `C[C@@H](C(=O)NCc1ccc(C(F)(F)F)nc1)[C@H]1C[C@]1(C)[C@H](NC(=O)OCc1ccccc1)c1ccccc1`, the outcome [1] was “inactive” and the outcome [6] was “inactive”.
In the case of `COC(=O)[C@@]1(Cc2ccc(OC)cc2)[C@H]2c3cc(C(=O)N(C)C)n(Cc4ccccn4)c3C[C@H]2CN1C(=O)c1ccccc1`, the outcome [1] is reported as “inactive” and the outcome [6] is reported as “inactive”.
In the case of `COC(=O)[C@@]1(Cc2ccc(OC)cc2)[C@H]2c3cc(C(=O)N(C)C)n(Cc4nc5ccccc5[nH]4)c3C[C@H]2CN1C(=O)c1ccccc1`, the outcome [1] is reported as “inactive” and the outcome [6] is reported as “inactive”.
With `CCc1c2c(nc3ccc(OC)cc13)OC(C)C2` (stereo not given) the outcome [1] was “inactive” and the outcome [6] was “inactive”.
For `COC(=O)[C@@]1(Cc2ccc(OC)cc2)[C@H]2c3cc(C(=O)N(C)C)n(Cc4ccc(OC(F)(F)F)cc4)c3C[C@H]2CN1C(=O)c1ccccc1`, the outcome [1] was “inactive” and the outcome [6] was “inactive”.
With `Cc1c2c(nc3ccccc13)OCC2` the outcome [1] was “inactive” and the outcome [6] was “inactive”.
In the case of `CS(=O)(=O)c1ccc(CNC(=O)[C@H]2C[C@@H]2[C@H](NP(=O)(c2ccccc2)c2ccccc2)c2ccccc2)cc1`, the outcome [1] is reported as “inactive” and the outcome [6] is reported as “inactive”.
For `COC(=O)[C@@]1(Cc2ccc(F)cc2)[C@H]2c3cc(C(=O)N(C)C)n(CCc4ccc(OC)c(Br)c4)c3C[C@H]2CN1C(=O)c1ccccc1`, the outcome [1] was “inactive” and the outcome [6] was “inactive”.
In the case of `COC(=O)[C@@]1(Cc2ccccc2)[C@H]2c3cc(C(=O)N(C)C)n(CCO)c3C[C@H]2CN1C(=O)c1ccccc1`, the outcome [1] is reported as “inactive” and the outcome [6] is reported as “inactive”.
In the case of `COc1ccc(CNC(=O)[C@H](C)[C@@H]2C[C@@]2(C)[C@@H](NC(=O)OCc2ccccc2)c2ccccc2)cc1OC`, the outcome [1] is reported as “inactive”.
For `COC(=O)[C@@]1(Cc2ccccc2)[C@H]2c3cc(C(=O)N(C)C)n(Cc4cc(C)n(C)n4)c3C[C@H]2CN1C(=O)c1ccccc1`, the outcome [1] was “inactive” and the outcome [6] was “inactive”.
In the case of `COC(=O)[C@@]1(Cc2ccc(OC)cc2)[C@H]2c3cc(C(=O)N(C)C)n(Cc4ccc(O)c(OC)c4)c3C[C@H]2CN1C(=O)c1ccccc1`, the outcome [1] is reported as “inactive” and the outcome [6] is reported as “inactive”.
In the case of `COC(=O)[C@@]1(Cc2ccccc2)[C@H]2c3cc(C(=O)N(C)C)n(Cc4ccccc4)c3C[C@H]2CN1C(=O)c1ccccc1`, the outcome [1] is reported as “inactive” and the outcome [6] is reported as “inactive”.
In the case of `COC(=O)[C@@]1(Cc2ccc(OC)cc2)[C@H]2c3cc(C(=O)N(C)C)n(CCc4ccccn4)c3C[C@H]2CN1C(=O)c1ccccc1`, the outcome [1] is reported as “inactive” and the outcome [6] is reported as “inactive”.
With `O=C(NCc1ccccn1)[C@@H]1C[C@H]1[C@@H](NP(=O)(c1ccccc1)c1ccccc1)c1ccccc1` the outcome [1] was “inactive” and the outcome [6] was “inactive”.
In the case of `O=C(NCC1CC1)[C@H]1C[C@@H]1[C@H](NP(=O)(c1ccccc1)c1ccccc1)c1ccccc1`, the outcome [1] is reported as “inactive” and the outcome [6] is reported as “inactive”.
With `O=C(NCC1CC1)[C@@H]1C[C@H]1[C@@H](NP(=O)(c1ccccc1)c1ccccc1)c1ccccc1` the outcome [1] was “inactive” and the outcome [6] was “inactive”.
With `CCCC/C=C/C(NC(=O)c1ccc(C(=O)OC)cc1)c1ccccc1` (stereo not given) the outcome [1] was “inactive”.
In the case of `C[C@@H](C(=O)NCC1CC1)[C@H]1C[C@]1(C)[C@H](NC(=O)OCc1ccccc1)c1ccccc1`, the outcome [1] is reported as “inactive” and the outcome [6] is reported as “inactive”.
With `COCCNC(=O)[C@H]1C[C@@H]1[C@H](NP(=O)(c1ccccc1)c1ccccc1)c1ccccc1` the outcome [1] was “inactive” and the outcome [6] was “inactive”.
In the case of `COC(=O)[C@@]1(Cc2ccccc2)[C@H]2c3cc(C(=O)N(C)C)n(C[C@H](O)CO)c3C[C@H]2CN1C(=O)c1ccccc1`, the outcome [1] is reported as “inactive” and the outcome [6] is reported as “inactive”.
For `COC(=O)[C@@]1(Cc2ccc(F)cc2)[C@H]2c3cc(C(=O)N(C)C)n(CCO)c3C[C@H]2CN1C(=O)c1ccccc1`, the outcome [1] was “inactive” and the outcome [6] was “inactive”.
For `COC(=O)[C@@]1(Cc2ccc(F)cc2)[C@H]2c3cc(C(=O)N(C)C)n(Cc4cc(C)n(C)n4)c3C[C@H]2CN1C(=O)c1ccccc1`, the outcome [1] was “inactive” and the outcome [6] was “inactive”.
For `CC(=O)OCC1C2CC[C@H]3C(OCc4ccc(F)cc4C(F)(F)F)OC[C@]4(C)[C@H]3C2=C(CN4C(=O)OC(C)(C)C)[C@H](C)C1COC(C)=O` (stereo not given in full), the outcome [1] was “inactive” and the outcome [6] was “inactive”.
In the case of `COC(=O)[C@@]1(Cc2ccc(F)cc2)[C@H]2c3cc(C(=O)N(C)C)n(CCN4CCOCC4)c3C[C@H]2CN1C(=O)c1ccccc1`, the outcome [1] is reported as “inactive” and the outcome [6] is reported as “inactive”.
In the case of `COC(=O)[C@@]1(Cc2ccccc2)[C@H]2c3cc(C(=O)N(C)C)n(Cc4nc5ccccc5[nH]4)c3C[C@H]2CN1C(=O)c1ccccc1`, the outcome [1] is reported as “inactive” and the outcome [6] is reported as “inactive”.
In the case of `Cc1cc(C(=O)N[C@@H](c2ccccc2)[C@]2(C)C[C@H]2[C@@H](C)C(=O)Nc2ccc3ccccc3c2)no1`, the outcome [1] is reported as “inactive”.
In the case of `COC(=O)[C@@]1(Cc2ccc(OC)cc2)[C@H]2c3cc(C(=O)N4CCCC4)n(C[C@H](O)CO)c3C[C@H]2CN1C(=O)c1ccccc1`, the outcome [1] is reported as “inactive” and the outcome [6] is reported as “inactive”.
For `Cc1ccc(CNC(=O)[C@H]2C[C@@H]2[C@H](NP(=O)(c2ccccc2)c2ccccc2)c2ccccc2)o1`, the outcome [1] was “inactive” and the outcome [6] was “inactive”.
In the case of `Cc1ccc(CNC(=O)[C@H](C)[C@@H]2C[C@@]2(C)[C@@H](NC(=O)OCc2ccccc2)c2ccccc2)c(F)c1F`, the outcome [1] is reported as “inactive” and the outcome [6] is reported as “inactive”.
For `COC(=O)[C@@]1(Cc2ccc(OC)cc2)[C@H]2c3cc(C(=O)N(C)C)n(Cc4ccc(OC)c(OC)c4)c3C[C@H]2CN1C(=O)c1ccccc1`, the outcome [1] was “inactive” and the outcome [6] was “inactive”.
In the case of `COC(=O)[C@@]1(Cc2ccc(F)cc2)[C@H]2c3cc(C(=O)N(C)C)n(Cc4ccc(O)c(OC)c4)c3C[C@H]2CN1C(=O)c1ccccc1`, the outcome [1] is reported as “inactive” and the outcome [6] is reported as “inactive”.
In the case of `C=C(CC1([C@@H](NP(=O)(c2ccccc2)c2ccccc2)[C@H]2C[C@@H]2CCCC)CC1)c1ccccc1`, the outcome [1] is reported as “inactive”, the outcome [6] is reported as “inactive” and the Potency [7] is reported as 1.58 µM (active). The Potency [5] was “inactive”.
For `CNC(=O)C1(CC(C)C)C=CCN1C(=O)c1ccccc1` (stereo not given), the outcome [1] was “inactive” and the Potency [7] was “inactive”.
With `COC(=O)[C@@]1(Cc2ccccc2)[C@H]2c3cc(C(=O)N4CCCC4)n(CCN4CNCC4=O)c3C[C@H]2CN1C(=O)c1ccccc1` the outcome [1] was “inactive”, the outcome [6] was “inactive” and the Potency [5] was “inactive”.

From PubChem BioAssay (NCATS)
